A selection: hits, their analogues and other compounds. The true share with any hit is near 27%.
sEH act – activators of human soluble epoxide hydrolase | P34913 | purified human sEH enzymatic activity, activator screen | activation, % at 2 µM | 91,000 tested, 0.04% active | AID 717; in the data active means activation above about 37%
sEH inhibitor – inhibitors of human soluble epoxide hydrolase. P34913. 91,000 tested, 0.34% active. recombinant human sEH enzymatic activity assay. AID 707. inhibition, % at 2 µM; in the data active means inhibition above about 80%
CYP2C9 inhib – inhibitors of human CYP2C9; P11712; CYP2C9 Supersomes, luciferin-H conversion, luminescence; inhibition, % at 5 µM; 96,000 tested, 20% active; AID 777;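 active means blocking of liver enzyme CYP2C9 beyond about 50% at 5 µM, limit read from the data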
CYP2C9 act – activators of human CYP2C9; 96,000 tested, 1.4% active; activation factor at 5 µM; recombinant CYP2C9, luciferin-H conversion, luminescence; stronger effect = higher value; factor 1 = untreated enzyme, 0 = blocked;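 active means activation factor of 2 or more for CYP2C9 at a 5 µM dose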;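 further: 0 = sulfaphenazole-blocked wells and 1 = vehicle-only wells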
CYP2C19 inh – human CYP2C19 inhibition. inhibition, % at 5 µM. CYP2C19 Supersomes, luciferin-H EGE luminescence, 30 min. AID 778. 96,000 tested, 21% active. P33261;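 active means CYP2C19 inhibition above a set limit at 5 µM in the primary screen, cut at about 50% in these data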;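 further: plate controls were negative control wells for no effect and 2.5 mM tranylcypromine positive control for full effect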
Target sequence (P33261 whole entry, looked up): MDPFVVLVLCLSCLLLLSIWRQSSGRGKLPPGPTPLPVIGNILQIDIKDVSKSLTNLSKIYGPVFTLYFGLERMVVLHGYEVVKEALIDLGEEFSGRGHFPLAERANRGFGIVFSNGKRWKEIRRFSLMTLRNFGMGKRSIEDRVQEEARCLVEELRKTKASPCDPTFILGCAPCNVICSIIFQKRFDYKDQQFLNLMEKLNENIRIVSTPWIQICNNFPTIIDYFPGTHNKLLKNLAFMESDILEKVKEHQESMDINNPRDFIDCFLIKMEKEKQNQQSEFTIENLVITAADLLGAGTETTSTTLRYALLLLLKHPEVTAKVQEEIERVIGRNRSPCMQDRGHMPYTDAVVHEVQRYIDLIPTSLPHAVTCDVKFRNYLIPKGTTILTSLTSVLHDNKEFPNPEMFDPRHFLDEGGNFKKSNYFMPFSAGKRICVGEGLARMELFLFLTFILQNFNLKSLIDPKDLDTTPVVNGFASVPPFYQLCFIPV
CYP2C19 act – increases human CYP2C19 enzyme activity. P33261. recombinant CYP2C19, luciferin-H EGE luminescence; stronger effect = higher value; 0 = fully inhibited enzyme, 1 = untreated enzyme. activation factor at 5 µM. 96,000 tested, under 10 active;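 active means activation factor of at least 2 at 5 µM in the primary screen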;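 further: 0 = wells with 2.5 mM tranylcypromine and 1 = vehicle-only wells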
* marks the source's active call; other numbers are inactive results; nt = not tested or not shown.

SMILES	sEH act	sEH inhibitor	CYP2C9 inhib	CYP2C9 act	CYP2C19 inh	CYP2C19 act
O=C(CN1CCOCCOCCOCCOCC1)Nc1ccccc1	0.1	2.8	nt	nt	nt	nt
COCCCNc1nc2ccccc2nc1NS(=O)(=O)c1cccs1	10.1	-8.2	94.0*	0.1	5.5	0.9
CC1(C)N=C(N)NC(Nc2ccccc2)=N1	4.4	-2.5	nt	nt	nt	nt
COc1ccc(N2CCN(CCNC(=O)c3ccc(NC(=O)C4CCCO4)cc3)CC2)cc1 (stereo unspecified)	nt	nt	-10.1	1.1	0.0	1
O=C(CN1C(=O)c2ccccc2S1(=O)=O)Nc1ccc(S(=O)(=O)N2CCCCC2)cc1	-83.4	83.1*	61.6*	0.4	3.2	1
CCn1c(SCC(=O)NCCc2ccc(F)cc2)nnc1-c1cccs1	nt	nt	14.4	0.9	12.3	0.9
CCOc1ccc(/C(O)=C2\C(=O)C(=O)N(c3cc(C)on3)C2c2ccccc2OC)cc1 (stereo unspecified)	-2.3	3.8	-8.8	1.1	-1.2	1
c1ccc(COc2ccc(OCCCNC3CCCC3)cc2)cc1	-6.7	8.8	0.7	1	10.7	0.9
COc1ccccc1CN(Cc1nc2ccccc2c(=O)[nH]1)C(=O)Nc1ccc(C)cc1	10.6	-8.4	34.4	0.7	25.5	0.7
C=CCn1cc(C(=O)NCC2CCCO2)c(=O)c2cc(S(=O)(=O)N3CCCCCC3)ccc21 (stereo unspecified)	16.7	-14.3	54.9*	0.5	6.6	0.9
CCOc1ccc(N2C(=O)CC(N3CCN(C(=O)CN4CCCC4)CC3)C2=O)cc1 (stereo unspecified)	-8.1	5.8	-4.5	1	0.7	1
Cc1ccccc1-n1nc(C)c2cc(C(=O)N3CCOCC3)sc21	13.1	-13.5	-26.0	1.3	20.7	0.8
CC1CCCCN1S(=O)(=O)c1ccc2c(c1)CCN2C(=O)CCC(=O)O (stereo unspecified)	nt	nt	2.4	1	10.2	0.9
COc1ccc(-c2nnc(SCc3nnc(-c4ccccc4)o3)n2C)cc1OC	-9.7	7.8	19.7	0.8	13.6	0.9
Cc1cnc(NC(=O)C(C)N2C(=O)C3CC=CCC3C2=O)s1 (stereo unspecified)	10.4	-12.0	21.9	0.8	39.8	0.6
COc1ccc(CCNC(=O)C(=O)NCc2ccc(C)cc2)cc1OC	-8.1	10.6	-5.1	1.1	12.2	0.9
CCCn1c(N)nc2ccccc21	4.8	-2.7	-0.5	1	2.9	1
CC(C)OC(=O)CSc1nnc(-c2cnccn2)n1-c1ccccc1	0.8	-2.7	nt	nt	nt	nt
C=CCc1ccccc1OCCn1ccnc1	-3.0	1.2	85.4*	0.1	91.5*	0.1
Cc1ccc(OCc2nc(C#N)c(N3CCN(Cc4ccccc4)CC3)o2)cc1	nt	nt	83.5*	0.2	67.5*	0.3
COc1cccc(NC(=O)CCS(=O)(=O)c2cccs2)c1	nt	nt	58.3*	0.4	59.6*	0.4
Cc1cccc(-n2nnnc2SCC(=O)NCCN2C(=O)CSC2=O)c1	-6.7	9.4	-71.0	1.7	77.2*	0.2
CCOC(=O)c1ccccc1NC(=O)CSc1nnc(C(C)C)n1CC	2.8	-2.2	nt	nt	nt	nt
Cc1ccc(S(=O)(=O)NNC(=O)C2Cc3c(ccc4ccccc34)O2)cc1 (stereo unspecified)	6.8	-4.3	55.6*	0.4	20.0	0.8
Cc1ccc(Sc2cc(Cl)nc(N)n2)cc1	-5.0	6.0	3.8	1	4.0	1
SMILES	sEH act	sEH inhibitor	CYP2C9 inhib	CYP2C9 act	CYP2C19 inh	CYP2C19 act
COc1ccccc1C/C(N)=N/OC(=O)COc1ccc(C)cc1C	21.2	-22.4	nt	nt	nt	nt
O=C1C(C2=C(O)c3ccccc3C2=O)=Nc2ccccc21	-6.5	7.4	52.8*	0.5	45.0	0.6
O=C(NCc1cccs1)c1ccncc1	7.1	-7.0	26.8	0.7	22.7	0.8
O=C(N/N=C/c1c[nH]c2ccc(Br)cc12)c1ccn(Cc2ccc(Cl)cc2)n1	5.0	-2.7	48.5	0.5	29.9	0.7
CCc1ccc(NC(=O)N(Cc2ccco2)C(C)c2cccs2)cc1 (stereo unspecified)	-10.3	8.9	42.2	0.6	23.7	0.8
CCN(CC)CCNC(=O)c1ccc(CS(=O)(=O)c2ccc(Br)cc2)o1	11.0	-11.0	nt	nt	nt	nt
CCS(=O)(=O)N1CCCC(C(=O)NCCc2ccccc2)C1 (stereo unspecified)	-7.9	5.3	26.6	0.7	15.9	0.8
O=CNc1ccc(S(=O)(=O)NCc2ccccc2)cc1	39.2*	-42.6	-77.5	1.8	89.6*	0.1
Cc1nc(OCc2ccccc2)c2ccccc2n1	-5.9	11.2	10.5	0.9	17.0	0.8
Cc1ccc(S(=O)(=O)N2CCN(CC(=O)NC3CCCc4ccccc43)CC2)c(C)c1 (stereo unspecified)	-9.8	12.2	-3.9	1	51.6*	0.5
O=C(O)C1CC1c1ccc(Br)cc1 (stereo unspecified)	7.6	-9.9	-12.9	1.1	-10.9	1.1
CCOC(=O)c1nnn(-c2nonc2N)c1C	-9.0	11.6	-10.6	1.1	15.4	0.8
CC(=O)c1cc(C(=O)Nc2ccccc2C(=O)O)oc1C	nt	nt	53.5*	0.5	12.4	0.9
CCOC(=O)c1ccc(NC(=S)NCCCN2CCCCC2)cc1	-3.4	7.3	14.7	0.9	2.3	1
COc1cc(NC(=O)Cc2ccccc2OC)cc(OC)c1	0.8	1.7	29.6	0.7	50.9*	0.5
CC(=O)N1CCc2cc(Br)cc(S(=O)(=O)NCC3CCCO3)c21 (stereo unspecified)	-4.6	3.2	-5.0	1.1	24.5	0.8
O=C(CN1CCN(c2ccc(Cl)cc2)CC1)Nc1ccc(F)c(F)c1	6.1	-5.1	46.1	0.5	25.8	0.7
CCn1c(Cc2ccccc2)nnc1SCC(=O)Nc1nc2ccccc2s1	-2.9	5.4	20.9	0.8	22.1	0.8
COC(=O)c1ccc(Sc2ccccc2NS(=O)(=O)c2ccc(NC(C)=O)cc2)nc1	-1.4	3.6	79.5*	0.2	60.9*	0.4
COc1cccc(C2CC(c3ccc(Cl)cc3Cl)Nc3nc(N)nn32)c1 (stereo unspecified)	-11.0	12.2	54.5*	0.5	66.6*	0.3
C=CCn1c(SCn2nnc3ccccc3c2=O)nnc1C1CCCCC1	-5.7	5.2	9.9	0.9	97.6*	0
COc1cccc(C2NC(=O)c3ccccc3O2)c1OC (stereo unspecified)	-4.3	2.4	29.7	0.7	85.7*	0.1
